{
  "source": "the supplement of paper PMC7156485",
  "note": "± gives the standard deviation of the averaged measurements.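 Note: TDF denotes transformed human dermal fibroblasts of mesenchymal origin.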",
  "data": [
    {"system": "HCC1569", "test": "cell number relative to DMSO (% of DMSO); higher = more cells (less growth inhibition / toxicity)", "conditions": "concentration: 10 µM; 24 h", "procedure,_shortened": "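HCC1569 and TDF cells (800 per well, 384-well plates, RPMI with 10% FBS) were treated with compounds at 10 µM for 24 h at 37 °C, in triplicate. Cells were fixed in 3.7% formaldehyde and stained with a rabbit anti-H1.0 antibody, an AlexaFluor 647 secondary and DAPI; six fields per well were imaged at ×10. H1.0 nuclear intensity or cell number is expressed as percent of the plate DMSO control, taking the median of replicates. HCC1569 values were smoothed for positional effects.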", "values": [
      {"smiles": "COc1ccccc1N1CCN(CCCNc2cc(=O)n(C)c(=O)n2C)CC1.Cl", "note": "[Urapidil hydrochloride]", "cell number": 101},
      {"smiles": "CN[C@H](CC(=O)O)C(=O)O", "note": "[N-Methyl-D-aspartic acid]", "cell number": 104},
      {"smiles": "CN(C)C(=O)COC(=O)Cc1ccc(OC(=O)c2ccc(N=C(N)N)cc2)cc1.CS(=O)(=O)O", "cell number": 99.4},
      {"smiles": "Nc1nc(Cl)nc2c1ncn2C1OC(CO)C(O)C1F", "note": "(stereo not given) [Clofarabine]", "cell number": 90.6},
      {"smiles": "O=C1NC(=O)C(c2cn(CCCn3ccnc3)c3ccccc23)=C1Nc1ccccc1", "note": "[PKCb Inhibitor]", "cell number": 100},
      {"smiles": "Cc1cc(C2CCCCC2)n(O)c(=O)c1.NCCO", "note": "[Ciclopirox ethanolamine]", "cell number": 78.7},
      {"smiles": "COc1ccc(CC(N)C(=O)NC2C(CO)OC(n3cnc4c(N(C)C)ncnc43)C2O)cc1", "note": "(stereo not given) [Puromycin]", "cell number": "24.1 ± 7.4"},
      {"smiles": "CN(C)c1cc2c(Nc3ccc4c(cnn4Cc4ccccc4)c3)ncnc2cn1", "cell number": 82.9},
      {"smiles": "CCCC[C@@H](C=O)NC(=O)[C@H](CC(C)C)NC(=O)[C@H](CC(C)C)NC(C)=O", "cell number": 47.1},
      {"smiles": "CCC(NC(C)C)C(O)c1ccc(O)c2[nH]c(=O)ccc12.Cl", "note": "(stereo not given) [Procaterol.HCl]", "cell number": 101},
      {"smiles": "CC(C=CC=C(C)C=CC1=C(C)CCCC1(C)C)=CC=CC=C(C)C=CC=C(C)C=CC1=C(C)CCCC1(C)C", "cell number": 101},
      {"smiles": "Cl.Cl.OCCN1CCN(CCC=C2c3ccccc3Sc3ccc(C(F)(F)F)cc32)CC1", "note": "[cis-(Z)-Flupenthixol dihydrochloride]", "cell number": 86.1},
      {"smiles": "CC(C)(O)CCC(O)C(C)(O)C1CCC2(O)C3=CC(=O)C4CC(O)C(O)CC4(C)C3CCC12C", "note": "(stereo not given)", "cell number": 102},
      {"smiles": "CCCCCCC=CCCCCCCCCC(=O)O", "note": "[10(Z)-Heptadecenoic acid]", "cell number": 99.6},
      {"smiles": "Cl.NCCCC(N)(C(=O)O)C(F)F", "note": "(racemic) [DL-alpha-Difluoromethylornithine hydrochloride]", "cell number": 98.5},
      {"smiles": "Oc1cc(O)cc(/C=C/c2ccc(Br)cc2)c1", "note": "[5-[(E)-2-(4-bromophenyl)ethenyl]-1,3-benzenediol]", "cell number": 93.1},
      {"smiles": "CCCCCC=CCC=CCC=CC=CC(O)CCCC(=O)O", "note": "(stereo not given)", "cell number": 97},
      {"smiles": "Br.Oc1ccc(C2CNCCc3c2cc(O)c(O)c3Cl)cc1", "note": "(stereo not given) [Fenoldopam bromide]", "cell number": 103},
      {"smiles": "O=C(O)[C@H]1C[C@H](C(=O)O)N1", "note": "(relative stereo) [trans-Azetidine-2,4-dicarboxylic acid]", "cell number": 95.1},
      {"smiles": "O=C(Nc1ccc(Cl)cc1)Nc1cccc(-c2cccc(N3CCCC3)n2)c1", "cell number": 96},
      {"smiles": "Cl.NC1(C(=O)O)CC1", "note": "[1-Aminocyclopropanecarboxylic acid hydrochloride]", "cell number": 100},
      {"smiles": "CCC(=C(c1ccccc1)c1ccc(OCCN(C)C)cc1)c1ccccc1", "note": "[Tamoxifen]", "cell number": 103},
      {"smiles": "COc1cc2ncnc(Nc3ccc(F)c(Cl)c3)c2cc1OCCCN1CCOCC1", "cell number": 80.2},
      {"smiles": "COc1c(O)cc(O)c2c(=O)cc(-c3ccccc3)oc12", "note": "[Wogonin]", "cell number": 100},
      {"smiles": "COc1cc2nc(N(C)CCCNC(=O)C3CCCO3)nc(N)c2cc1OC", "note": "(stereo not given) [Alfuzosin]", "cell number": 99.7},
      {"smiles": "NCCCC(O)(P(=O)([O-])O)P(=O)(O)O", "note": "[Alendronate]", "cell number": 106},
      {"smiles": "CC1(C)CCCC(C)(C2CCC3(C)C2C(O)CC2C4(C)CCC(O)C(C)(C)C4C(O)CC23C)O1", "note": "(stereo not given) [Panaxatriol]", "cell number": 100},
      {"smiles": "c1ccc(C(OC2CCN(CCCc3nn[nH]n3)CC2)c2ccccc2)cc1", "note": "[4-(benzhydryloxy)-1-[3-(1H-tetraazol-5-yl)propyl]piperidine]", "cell number": 104},
      {"smiles": "Cl.N=c1c[n+](N2CCOCC2)[n-]o1", "note": "[3-Morpholinosydnonimine hydrochloride]", "cell number": 104},
      {"smiles": "CN(C)CCC(CSc1ccccc1)Nc1ccc(S(=O)(=O)NC(=O)c2ccc(N3CCN(Cc4ccccc4-c4ccc(Cl)cc4)CC3)cc2)cc1[N+](=O)[O-]", "note": "(stereo not given)", "cell number": 30.5},
      {"smiles": "CNCCC(Oc1ccccc1C)c1ccccc1", "note": "(stereo not given) [Tomoxetine]", "cell number": 101},
      {"smiles": "CC[C@H](C)C(=O)O[C@H]1C[C@H](O)C=C2C=C[C@H](C)[C@H](CC[C@@H](O)C[C@@H](O)CC(=O)[O-])[C@H]21.[Na+]", "cell number": 101},
      {"smiles": "Clc1ccc(COC(Cn2ccnc2)c2ccc(Cl)cc2Cl)c(Cl)c1", "note": "(stereo not given) [Miconazole]", "cell number": 96.8},
      {"smiles": "CC1=CC(=O)C2=C(C)CCC3C(C)C(=O)OC3C12", "note": "(stereo not given) [Leucomisine]", "cell number": 99.3},
      {"smiles": "Cl.Oc1ccc(C2CNCCc3c2cc(O)c(O)c3Cl)cc1", "note": "(stereo not given) [Fenoldopam.HCl]", "cell number": 97.6},
      {"smiles": "CC(=O)c1ccc(N2CCOCC2)cc1O", "note": "[DNA-PK Inhibitor III]", "cell number": 99.1},
      {"smiles": "CC1=C(C(=O)O)N2C(=O)C(NC(=O)C(N)C3=CCC=CC3)C2SC1", "note": "(stereo not given) [Cephradine]", "cell number": 100},
      {"smiles": "C=C(CC)C(=O)c1ccc(OCC(=O)O)c(Cl)c1Cl", "note": "[Ethacrynic Acid]", "cell number": 100},
      {"smiles": "CC(C)(S)[C@H](N)C(=O)O", "note": "[L-Penicillamine]", "cell number": 100},
      {"smiles": "CC(C=CC1=C(C)CCCC1(C)C)=CC=CC(C)=CC(=O)O", "note": "[Retinoic acid]", "cell number": 104}
    ]}
  ]
}
